Bioassay records (PubChem BioAssay)
PfHsp90 set2: growth inhibition of yeast expressing Plasmodium Hsp90. S. cerevisiae expressing PfHsp90, BacTiter-Glo ATP, 48 h; yeast lacking PDR1 and PDR3 efflux regulators. inhibition, % at 9.4 µM. hit rate 0.32% among 310,000. AID 504621;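 active means every replicate shows inhibition above about 80%, whatever the replicate mean, limit read from the data; inconclusive means mean inhibition reaches the set limit but some replicate falls short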
tim23-1 inh: growth inhibitors of tim23-1 mutant yeast. inhibition, % at 20 µM. hit rate 1.3% among 330,000. AID 463212. S. cerevisiae tim23-1 growth, BacTiter-Glo luminescence, 24 h;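 active means growth inhibition of the mutant yeast at or above 50%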;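 further: temperature-sensitive mutant grown at 25 °C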
tim10-1 inh: inhibits growth of tim10-1 mutant yeast | inhibition, % at 20 µM | AID 463190 | S. cerevisiae tim10-1 ts strain growth, BacTiter-Glo, 24 h | hit rate 2.2% among 330,000;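 active means inhibition of at least 40%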;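 further: mutant grown at 25 °C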
TIM10 inh: growth inhibitors of TIM10 yeast strain; hit rate 1.4% among 330,000; AID 463195; inhibition, % at 10 µM; S. cerevisiae TIM10 strain growth, BacTiter-Glo luminescence, 24 h;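 active means inhibition of 40% or more at the single tested concentration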;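 further: wild-type TIM10 isogenic control strain grown at permissive 25 °C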
SKKanGAS inh: SKKanGAS growth inhibition | hit rate 1.3% among 300,000 | inhibition, % at 7.5 µM | S. pyogenes SKKanGAS, kanamycin growth, BacTiter-Glo, 6 h;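 active means mean replicate score, as percent of positive control median, at least 50; inconclusive means mean below 50 but one replicate at or above 50; inactive means mean and every replicate below 50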;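 further: strain carries kanamycin resistance gene driven by streptokinase promoter and grows in 40 µg/ml kanamycin; loss of luminescence reflects streptokinase promoter inhibition or plain growth inhibition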
tim10-1 confirm: confirmation of tim10-1 mutant yeast growth inhibitors | hit rate 56% among 7,400 | shares compounds with tim10-1 inh | S. cerevisiae tim10-1 ts strain growth, BacTiter-Glo, 24 h | inhibition, % at 20 µM;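 active means inhibition of yeast growth at or above a set limit in either of two repeat tests at 20 µM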;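 further: tim10-1 mutant grown at permissive 25 °C to find synthetic lethal compounds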
Of the large screens only hits and unclear results are named; the others gave an inactive call (follow-up assays come after a bar, where shown). Only some compounds are listed: those with a hit (about 4.4% of all), similar ones and a draw of the others.

S=C(Nc1ccc(Br)cc1)NC1CCCC1	none
CC(C)N(C(=O)N1CCN(c2ccnc3cc(Cl)ccc23)CC1)C(C)C	tim10-1 inh 40.3 | tim10-1 confirm 29.3
Cc1cccc(CSC(Nc2ccc(F)cc2)=C(C#N)C#N)c1	tim10-1 inh 43.6 | tim10-1 confirm inactive
Cc1sc2ncnc(N3CCN(CCOc4ccc(Cl)cc4)CC3)c2c1C	tim10-1 inh 45 | tim10-1 confirm 32
Cc1cc(C)nc(SCC(=O)Nc2sc3c(c2C#N)CCC(C)C3)n1 (stereo not drawn)	none
C/C(=N\NC(N)=S)c1ccc2c(c1)OCCO2	none
O=C(N/N=C/C=C/c1ccc([N+](=O)[O-])cc1)C1COc2ccccc2O1 (stereo not drawn)	tim10-1 inh 51 | tim10-1 confirm 37
COc1cccc(CN(C)S(=O)(=O)c2ccccc2Br)c1	none (no result: SKKanGAS inh)
Cn1cnc2nc[nH]c2c1=O	none (no result: tim23-1 inh, tim10-1 inh, TIM10 inh, SKKanGAS inh)
CC(NC(=S)Nc1ccc(S(=O)(=O)N2CCOCC2)cc1)C1CC2CCC1C2 (stereo not drawn)	tim10-1 inh 49 | tim10-1 confirm 43
Nc1nonc1-n1nnc(C(=O)c2ccccc2)c1-c1ccccc1	tim10-1 inh 40.9 | tim10-1 confirm inactive
C=CCn1c(=O)c(C(=O)NCCNCC)c(O)c2ccccc21	none
COc1ccc(C(=O)Nc2cc3c(cc2N2CCCCC2)n(C)c(=O)n3C)cc1OC	tim10-1 inh 48.3 | tim10-1 confirm inactive
CCn1cc(C(=O)NC(=S)Nc2ccccc2[N+](=O)[O-])cn1	none
Cc1ccc2c(nc3s/c(=C\c4ccc(-c5ccccc5C(=O)O)o4)c(=O)n32)c1C	tim10-1 inh 46 | tim10-1 confirm inactive
N#C/C(=C(/O)C(Cl)(Cl)Cl)c1nc2ccccc2[nH]1	none
Cc1ccc(-n2nnnc2-c2cnn(-c3ccc(F)cc3)c2C(F)(F)F)cc1	tim10-1 inh 41.4 | tim10-1 confirm inactive
O=C(NCCO)c1cccc(Nc2nc(-c3ccccc3)c3cc(Cl)ccc3n2)c1	tim10-1 inh 45 | tim10-1 confirm inactive
O=C(O)c1ccc(C=C(c2nc3ccccc3s2)c2nc3ccccc3s2)cc1	tim10-1 inh 59.2 | tim10-1 confirm 45.1
O=C(COc1ccccc1)NCC(c1ccco1)N1CCN(c2ccc(F)cc2)CC1 (stereo not drawn)	tim10-1 inh 41 (no result: PfHsp90 set2) | tim10-1 confirm inactive
CC(C)OCCCNC(=O)C(Cc1ccccc1)NS(=O)(=O)c1ccc2c(c1)CCC(=O)N2 (stereo not drawn)	none
COc1cccc(C(C)NC(=S)NCc2ccc(F)cc2)c1 (stereo not drawn)	tim10-1 inh 41.8 | tim10-1 confirm inactive
CCc1nnc(NC(=O)c2ccc(S(=O)(=O)N3CCc4ccccc4C3)cc2)s1	none
CCOC(=O)c1c(C2COc3ccccc3O2)csc1N (stereo not drawn)	tim10-1 inh 45 | tim10-1 confirm inactive
COc1ccc(S(=O)(=O)N2CCC(C(=O)NCC(=O)Nc3c(C)cccc3C)CC2)cc1OC	none (no result: tim23-1 inh, tim10-1 inh, TIM10 inh, SKKanGAS inh)
CC(=O)NC12CC3CC(C1)CC(C(=O)N(C)Cc1cccc(Cl)c1Cl)(C3)C2	none
O=C(COc1ccc(Cl)cc1Br)Nc1cccc(S(=O)(=O)N2CCCC2)c1	none (no result: SKKanGAS inh)
C/C(CCc1oc2ccc(Cl)cc2c1-c1ccc(C)o1)=N\O	tim10-1 inh 42.1 | tim10-1 confirm 43.0
COC(=O)N1C(=O)[C@@](c2ccccc2)(C2CCCCC2)N1C(=O)OC	tim10-1 inh 49.8 | tim10-1 confirm 45.0
Cc1ccccc1N=C1NN=C(c2ccccc2F)CS1	tim10-1 inh 42 | tim10-1 confirm inactive
COc1ccccc1NS(=O)(=O)c1ccc(C(=O)N2CCN(c3ccccn3)CC2)cc1	none (no result: SKKanGAS inh)
Cc1onc(-c2c(Cl)cccc2Cl)c1C(=O)N1CCN(c2ccc(F)cc2)CC1	none
COc1ccc(C(=O)Nc2ccccc2)cc1NC(=O)c1ccc([N+](=O)[O-])cc1	none
Cc1cccc(C(=O)CC(=O)c2cc(Cl)ccc2O)c1	tim10-1 inh 47.3, SKKanGAS inh 94.1 | tim10-1 confirm 63.0
O=C(CC1C[C@H](C(=O)N2CCOCC2)[C@@]2(CCC3CCCC3)c3[nH]c4ccccc4c3CCN2C1=O)NCCC1=CCCCC1 (stereo partly drawn)	none (no result: SKKanGAS inh)
CC(C)Sc1oc(-c2ccco2)nc1S(=O)(=O)c1ccccc1	tim10-1 inh 41 | tim10-1 confirm inactive
